Screening results: PubChem BioAssay, The Scripps Research Institute Molecular Screening Center
Compounds with a hit are over-represented: about 3.4% of the library has one in this group of screens.
TEAD-YAP block: TEAD-YAP interaction inhibition. HEK-TIYL cells, TEAD-Gal4/YAP UAS-luciferase luminescence. inhibition, % at 9.12 µM. AID 1259422. 1.4% of 640,000 active; in the data active means inhibition above about 32%;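 further: 0% = median of test compound wells and 100% = reference inhibitor wells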
GPR151 activ: activates the human receptor GPR151; activation, % at 11.2 µM; PathHunter beta-arrestin GPR151 cells, luminescence; Q8TDV0; 1% of 650,000 active; in the data active means activation above about 4.9%;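 further: 0% = median of compound wells and 100% = cells with positive control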
FBW7 act: activators of human E3 ligase FBW7; Q969H0; AlphaScreen FBW7–phospho-cyclin E peptide binding, activator screen; normalized activity (activation), % at 26.1 µM; 0.13% of 650,000 active; in the data active means normalized activity above about 1.9%;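 further: purified mutant Fbw7 with reduced substrate affinity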
MITF primary: blocks human microphthalmia-associated transcription factor; inhibition, % at 2.6 µM; O75030; AID 1259374; AlphaScreen MITF homodimerization, bead proximity signal; 0.91% of 650,000 active; in the data active means inhibition above about 50%;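 further: 0% = vehicle wells with protein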
GPR151 confirm: human GPR151 activation, confirmation screen. GPR151 PathHunter beta-arrestin cells, luminescence, 90 min; % of EA-reagent control over plate median. AID 1508609. shares compounds with GPR151 activ. activation, % at 11.2 µM. 6,700 tested, under 10 active;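 active means mean percent activation across replicates above the confirmation screen cutoff of 4.91%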
GPR119 ag: GPR119 activation, counter-screen for GPR151 activators. shares compounds with GPR151 activ. GPR119 PathHunter beta-arrestin cells, luminescence, 90 min; 0 = compound-well median, 100 = enzyme-acceptor control. activation, % at 11.2 µM. 0.3% of 6,700 active. AID 1508611;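 active means mean percent activation in the counterscreen above 29.09%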;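 further: counterscreen on off-target GPR119 to flag nonselective hits from the GPR151 activator screen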
Numbers without * were called inactive; · = no result shown.

SMILES	TEAD-YAP block	GPR151 activ	FBW7 act	MITF primary	GPR151 confirm	GPR119 ag
CCN(CC)C(=O)c1cn(CCC#N)nc1-c1ccc(OC)c([N+](=O)[O-])c1	-3	21*	0	7	1	5
COc1ccc(-c2cc(NCc3cccc(C(F)(F)F)c3)nc(N)n2)cc1	3	0	0	9	·	·
CCc1nccn1S(=O)(=O)c1ccc(OC)c2ccccc12	4	6.8*	0	-466	0	2
N#Cc1cc2cc3c(cc2nc1SCC(=O)Nc1ccc(F)cc1)OCO3	-4	2	0	3	·	·
CCCNc1nc(SC)nc2c1cnn2CCNC(=O)c1ccc(F)cc1	5	0	0	1	·	·
Oc1ccccc1-c1nnc2n1N=C(c1ccc(Br)s1)CS2	-7	-1	0	-9	·	·
Nc1nc(-c2ccc(C(=O)NC3CC3)cc2)nc2c1ncn2C1CCCCC1	-8	6.2*	0	6	0	3
COc1ccc(-c2ncc(C(=O)NCCN(C(C)C)C(C)C)s2)cn1	8	1	0	-6	·	·
